The nature of experiment [1]: qHTS profiling of the MIPE4 collection as inhibitors of Plasmodium falciparum (DD2) proliferation (AID 743345; call rule not given here). The settings on record: P. falciparum Dd2 in erythrocytes, SYBR Green DNA, 72 h; at 28.5 µM (top of the series) unless noted. In outline: (§1)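 Parasite DNA was quantified by SYBR Green I fluorescence (ex 485, em 535 nm) after overnight lysis in saponin/Triton buffer at room temperature. Cultures at 0.3% parasitemia and 2.5% hematocrit were first exposed to compound for 72 h at 37 C; signals were normalised to artemisinin (0.29 uM) and vehicle wells.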
On the technique in general: In qHTS, concentration-response curves come from the screen itself.

The nature of experiment [2]: qHTS profiling of the MIPE4 collection as inhibitors of Plasmodium falciparum (DD2) proliferation (Rep 2) (AID 743346; call rule not given here). Conditions: P. falciparum Dd2 in erythrocytes, SYBR Green DNA, 72 h; at 28.5 µM (top of the series) unless noted. In outline: as §1
Experiment [3] is described as follows: qHTS profiling of the MIPE4 collection as inhibitors of Plasmodium falciparum (HB3) proliferation (AID 743347; call rule not given here;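 further: plate controls were DMSO vehicle wells for no effect and artemisinin wells for full effect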). Conditions: P. falciparum HB3 in erythrocytes, SYBR Green DNA, 72 h; at 28.5 µM (top of the series) unless noted. In outline: as §1
The nature of experiment [4]: High-throughput drug toxicity screening in the BPDCN cell line Gen2.2 (AID 1224824; call rule not given here;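 further: cells exposed to compounds for 48 h before reading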). The settings on record: Gen2.2 BPDCN cells; at 45.8 µM (top of the series) unless noted. The method, boiled down:
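Seed 500 exponentially growing Gen2.2 cells/well; add compounds by pin tool; incubate 48 h, 37 °C, 5% CO2; add CellTiter-Glo, 15 min RT; read luminescence. % activity vs DMSO (100%) and bortezomib (0%).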

Experiment [5] is described as follows: High-throughput drug toxicity screening in the BPDCN cell line Cal-1 (AID 1224825; call rule not given here). The settings on record: Cal-1 BPDCN cell viability, qHTS; at 45.8 µM (top of the series) unless noted. The method, boiled down: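 CellTiter-Glo luminescence after 48 h compound exposure; percent activity scaled with DMSO as 100% and bortezomib (9.2 uM final) as 0%. Cal-1 cells seeded at 500/well in RPMI, 10% FBS, no phenol red.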

Experiment [6] is described as follows: qHTS assay for measurement of the activity of small molecule inhibitors on Zika virus induced Caspase-3 activity in human iPSC derived neural progenitor cells (hNPCs) (AID 1224857). Further: nearly all actives have a fitted effect of over 65% in size. Further: potency means the concentration at half of the fitted maximal effect. The method, boiled down: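 Pretreat hNPCs with compound 1 h; infect ZIKV 2 FFU/cell; 6 h 37 C, 5% CO2; Caspase-Glo 3/7, 30 min RT; luminescence; normalize to no-virus and virus-only wells.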

A short description of experiment [7]: qHTS assay for measurement of the activity of small molecule inhibitors on Zika virus induced Caspase-3 activity in human astrocytoma cells (AID 1224859).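 Further: plate controls were ZIKV-infected untreated cells for no effect and uninfected cells for full effect.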 The method, boiled down: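 Human SNB-19 astrocytoma cells in RPMI 1640 with 10% FBS receive compound one hour ahead of Zika virus at 2 FFU/cell. After 6 h infection, caspase-3/7 activity is detected by Caspase-Glo luminescence.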

Experiment [8] in a line: qHTS Screen of the MIPE 4.0 Collection Against Ewings Sarcoma (TC32) (AID 1259256). Further: nearly all actives have a fitted effect of over 45% in size. Further: potency means the concentration at half of the fitted maximal effect. In outline: (§2)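 Dose series incubated 48 h with cells in RPMI plus 5% FBS, glutamine and penicillin/streptomycin; cell viability then quantified via CellTiter-Glo.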
Experiment [9] can be described thus: qHTS assay to identify small molecule inhibitors of chordoma cells - UCH-1 (AID 1259355). Further: nearly all actives have a fitted effect of over 55% in size. Further: potency means the concentration at half of the fitted maximal effect. In outline: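 Screening used approved and investigational drugs in 15-point titration against 800 seeded cells per well. A fixed combination of auranofin with camptothecin, doxorubicin, rubitecan and topotecan followed compound addition, and growth was scored by CellTiter-Glo after 48hr.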

A short description of experiment [10]: qHTS assay to identify small molecule inhibitors of chordoma cells - UCH-2 (AID 1259356). Further: potency means the concentration at half of the fitted maximal effect.
A short description of experiment [11]: qHTS Screen of the MIPE 4.0 Collection Against Ewings Sarcoma (RDES) (AID 1259252).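 Further: 100% = DMSO-treated cells and 0% = medium-only wells without cells; nearly all actives have a fitted effect of over 35% in size.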 In outline:
as §2

The nature of experiment [12]: qHTS Screen of the MIPE 4.0 Collection Against Ewings Sarcoma (EW8) (AID 1259255). Further: nearly all actives have a fitted effect of over 35% in size. Further: potency means the concentration at half of the fitted maximal effect.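 On viability: 100% = DMSO-treated cells and 0% = medium-only wells without cells.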 In outline:
as §2

The nature of experiment [13]: qHTS Screen of the MIPE 4.0 Collection Against Ewings Sarcoma (TC71) (AID 1259253). Further: nearly all actives have a fitted effect of over 40% in size. Further: potency means the concentration at half of the fitted maximal effect. The method, boiled down:
as §2

Experiment [14] is described as follows: P-glycoprotein substrates identified in KB-3-1 adenocarcinoma cell line, qHTS therapeutic library screen (AID 1346986). Further: nearly all actives have a fitted effect of over 60% in size. In outline:
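Viability by CellTiter-Glo after 72 h compound exposure at 37 degree C, 5% CO2. Cytotoxic call: curve class -1.1 to -2.4, maximum response >50%, AC50 < 10 uM, compared across KB-3-1 and P-gp-overexpressing KB-8-5-11.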

The nature of experiment [15]: Identifying Small Molecule Inhibitors of Pancreatic Cancer Stem Cells (SN12C, Adherent) (AID 1259358).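 Further: cell survival measured after 48 h of compound exposure.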 The method, boiled down: (§3)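 Endpoint: ATP-based luminescence, 48 h drug exposure. Bortezomib at 9.2 uM final as full-kill control; DMSO vehicle as negative control; activity normalized between vehicle and cell-free wells.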
Experiment [16] can be described thus: Identifying Small Molecule Inhibitors of Pancreatic Cancer Stem Cells (A278, Adherent) (AID 1259361).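 Further: 100% = DMSO-treated cells and 0% = cell-free media-only wells; nearly all actives have a fitted effect of over 35% in size.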 In outline:
as §3

Experiment [17] in a line: Identifying Small Molecule Inhibitors of Pancreatic Cancer Stem Cells (SN12C, Spheroid) (AID 1259360).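 Further: 100% = DMSO-treated cells and 0% = wells without cells.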 The settings on record: Potency: SN12C spheroid viability. The method, boiled down:
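Spheroids grown 14 days in stem cell media on hydrogel-coated nonadherent plates; 2D lines seeded directly. Compounds added after 4 h attachment, 48 h at 37C, 5% CO2; CellTiter-Glo luminescence normalized to DMSO (no inhibition) and no-cell wells (full inhibition).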

Experiment [18] can be described thus: Identifying Small Molecule Inhibitors of Pancreatic Cancer Stem Cells (Panc1, Adherent) (AID 1259362).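 Further: compound exposure lasted 48 h before the viability read; plate controls were DMSO-treated cells for no effect and cell-free media wells for full effect.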 The settings on record: Potency: viability. The method, boiled down: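 Viability is scored by CellTiter-Glo luminescence 48 h after dosing, expressed as percent activity against vehicle and no-cell references. Spheroid formats rely on cells cultured 14 days in stem cell media beforehand.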

“And” between values parts separate entries of the source, which are not always exact repeats. Equal values may be shown once. Inconclusive results are not listed. The source holds several records for some structures; these can differ, active in one and inactive in another. The source made the active and inactive calls. Unless noted, the call rests on the fitted dose curve; in most records, active means well fitted curve in the direction sought with a large enough effect; inconclusive means small, poorly fitted or top-dose-only effect, or another doubt; inactive means no such curve, though single readings can be large; an effect the other way counts as inactive or inconclusive.

Regarding `Cc1cc(=O)c2c(O)c3c(O)cc(=O)c4c3c3c(cc(O)c1c23)C(C)(C)C=4O`, the parasite growth remaining, % of DMSO control (lower = more inhibition) in experiment [1] is 23.7%. This compound also gave a parasite growth, % of control (lower = inhibition) in [2] of 13.7%. The compound also registered a growth, % of control in experiment [3] of 5.99%. Besides, the cell viability, % of control (lower = more cytotoxic) in [4] was found to be 130%. Moreover, the viability (% of control) in [5] came to 94.6%. Besides, the Potency result in experiment [6], in experiment [7] and in [8] was “inactive” each time. In addition, the Potency in experiment [9] was 6.31 µM (active); in [10], 6.51 µM (active).

`CC(=O)O[C@H]1C(=O)[C@@]2(C)C([C@H](OC(=O)c3ccccc3)[C@]3(O)C[C@H](OC(=O)[C@H](O)[C@@H](NC(=O)c4ccccc4)c4ccccc4)C(C)=C1C3(C)C)[C@]1(OC(C)=O)CO[C@@H]1C[C@@H]2O` (stereo partly specified): the parasite growth remaining, % of DMSO control (lower = more inhibition) in experiment [1] was 14.4%. In experiment [2], the parasite growth, % of control (lower = inhibition) is 11.8%. Also, the growth, % of control in experiment [3] was 4.22%. Moreover, in [4], the cell viability, % of control (lower = more cytotoxic) came out at 17%. Besides, in [5], the viability (% of control) came to 12.8%. Further, the Potency entry in [6], in experiment [7], in experiment [11], in experiment [12] and in [8] was “inactive” each time.

Regarding `O=c1ccc2ccc(O)c(O)c2o1`, in [1], the parasite growth remaining, % of DMSO control (lower = more inhibition) worked out at 34.2%. The compound further registered a parasite growth, % of control (lower = inhibition) in experiment [2] of 19.7%. For the same compound, in experiment [3], the growth, % of control came to 162%. The cell viability, % of control (lower = more cytotoxic) in experiment [4] turned out to be 42.5%. Besides, the viability (% of control) in experiment [5] came out at 20.8%. In addition, the Potency result in experiment [6], in experiment [7] and in experiment [14] was “inactive” throughout. Besides, the Potency in experiment [13] was 14.8 µM (active); in experiment [8] it was 13.2 µM (active).

`C[C@H](Cc1ccc(O)c(O)c1)[C@@H](C)Cc1ccc(O)c(O)c1`: the parasite growth remaining, % of DMSO control (lower = more inhibition) in [1] is 17.2%. In experiment [2], this compound registered a parasite growth, % of control (lower = inhibition) of 16.4%. In addition, the growth, % of control in experiment [3] came out at 20.7%. The cell viability, % of control (lower = more cytotoxic) in experiment [4] is 7.79%. Further, the viability (% of control) in [5] stood at 5.77%. Moreover, the Potency entry in experiment [6] was “inactive and 26.4 µM (active)”; in [13] it was 13.2 µM (active); in [12], 16.6 µM (active); in experiment [8], 13.2 µM (active). Besides, the Potency result in experiment [7] and in experiment [10] was “inactive” each time.

For the compound `Nc1nc(OCc2ccccc2)c2[nH]cnc2n1`, the cell viability, % of control (lower = more cytotoxic) in experiment [4] was 56%. Further, the viability (% of control) in [5] was found to be 39.4%. Also, the Potency result in experiment [6] and in [7] was “inactive” in each case. The Potency in experiment [13] was 13.2 µM (active); in experiment [12], 26.4 µM (active).

With `CCN(CCO)CCCC(C)Nc1ccnc2cc(Cl)ccc12` (stereo unspecified), the parasite growth remaining, % of DMSO control (lower = more inhibition) in [1] is 16.9%. Also, the parasite growth, % of control (lower = inhibition) in experiment [2] stood at 15.4%. In [3], this compound came in with a growth, % of control of 49.8%. In addition, the cell viability, % of control (lower = more cytotoxic) in [4] amounted to 86.1%. The viability (% of control) in experiment [5] was 8.28%. For the same compound, the Potency entry in [6], in experiment [7], in experiment [9], in experiment [10] and in [15] was “inactive” each time. Also, in experiment [8], the Potency is 23.5 µM (active). The IC50 (viability decrease) entry in experiment [16] was “inactive”.

In turn, `CN(C)c1ccc(O)c2c1C[C@H]1C[C@H]3[C@H](N(C)C)C(=O)C(C(N)=O)=C(O)[C@@]3(O)C(=O)C1=C2O` displayed a parasite growth remaining, % of DMSO control (lower = more inhibition) in [1] of 9.85%. This compound had a parasite growth, % of control (lower = inhibition) in experiment [2] of 6.85%. In [3], the growth, % of control was 6.27%. In addition, the cell viability, % of control (lower = more cytotoxic) in [4] turned out to be 77.4%. The viability (% of control) in [5] stood at 80%. The Potency entry in experiment [6], in experiment [7], in [9] and in experiment [10] was “inactive” each time. Moreover, the Potency in experiment [13] was 4.69 µM (active).

On to `Cc1nc2n(c(=O)c1CCN1CCC(c3noc4cc(F)ccc34)CC1)CCCC2`, for which, in [4], the cell viability, % of control (lower = more cytotoxic) came out at 80.6%. Further, the viability (% of control) in [5] worked out at 103%. Also, the Potency entry in experiment [6], in [7], in experiment [13], in experiment [12], in experiment [8] and in [9] was “inactive” each time. For the same compound, in experiment [10], the Potency result was “inactive”.

For `CC[C@]1(O)C[C@H]2CN(CCc3c([nH]c4ccccc34)[C@@](C(=O)OC)(c3cc4c(cc3OC)N(C=O)[C@H]3[C@@](O)(C(=O)OC)[C@H](OC(C)=O)[C@]5(CC)C=CCN6CC[C@]43[C@@H]65)C2)C1`, the parasite growth remaining, % of DMSO control (lower = more inhibition) in experiment [1] amounted to 18%. In addition, the parasite growth, % of control (lower = inhibition) in experiment [2] worked out at 19.1%. Besides, in [3], the growth, % of control was 5.89%. The cell viability, % of control (lower = more cytotoxic) in [4] was determined as 10.7%. Moreover, the viability (% of control) in [5] is 10.9%. Moreover, the Potency entry in experiment [6], in experiment [7], in experiment [8] and in experiment [10] was “inactive” in each case. Besides, the Potency in experiment [13] is 0.0033 µM (active); in experiment [9], 0.224 µM (active).

In the case of `Cc1ccc(NC(=O)c2ccc(CN3CCN(C)CC3)cc2)cc1Nc1nccc(-c2cccnc2)n1`, the parasite growth remaining, % of DMSO control (lower = more inhibition) in experiment [1] came out at 10.8%. The compound also came in with a parasite growth, % of control (lower = inhibition) in experiment [2] of 24.1%. The compound further had a growth, % of control in experiment [3] of 4.5%. Besides, the cell viability, % of control (lower = more cytotoxic) in experiment [4] worked out at 308%. Further, the viability (% of control) in [5] worked out at 81%. Also, the Potency result in [6], in [7], in experiment [9], in [10], in experiment [15] and in [17] was “inactive” throughout. Also, the Potency result in experiment [18] was “inactive”.

Values taken from PubChem BioAssay (NCATS).
